The list is a sample of the results.
aSyn UTR act: Activators working through SNCA 5'UTR binding (MLPCN). activity score, % (tested at 7.5 µM), hits read low. hit rate 7.1% among 300,000. AID 1814. alpha-synuclein 5'UTR reporter, activators screen; in the data active = activity score below about -60%
Active calls of the source: *.

SMILES	aSyn UTR act
CC(=O)Nc1nc2c(C)cc(NC(=O)C3CCCCC3)cc2s1	-96.3*
CC/C(=N\Nc1nncc2ccccc12)c1ccc(F)cc1	-189.9*
Cc1[nH]c2ccccc2c1C(=O)CSc1nc2ccccc2c(=O)n1CCCN1CCOCC1	-66.9*
COc1ccc(NC(=O)CCCc2ccccc2)cc1OC	-136.1*
C/C(=C\c1ccccc1)C(=O)Nc1nc2ccc([N+](=O)[O-])cc2s1	-79.1*
O=Nc1c2nc3ccccc3n(O)c-2c2ccccc12	-129.0*
CCN1C(=Nc2ccc(Cl)cc2)SC/C1=C\C(=O)OC	-80.6*
CCCc1nnc(NC(=S)Nc2ccccc2)s1	-126.6*
COC(=O)c1sccc1NC(=O)c1ccc(Br)s1	-66.9*
COc1cc(/C=N\Nc2nc3ccccc3[nH]2)cc(OC)c1OC	-81.5*
COC(=O)c1ccc(NC(=O)C(=O)N2CCCC2)cc1	-147.6*
CC(=O)c1c(C)[nH]c(C(=O)NCCC2=CCCCC2)c1C	-155.7*
COc1cc(/C=C(\C#N)c2nc3ccccc3[nH]2)ccc1OC(=O)c1ccco1	-174.2*
C=CCn1c(=S)[nH]c2nc3c(cc2c1=O)CCCC3	-92.3*
O=C(COc1ccc(F)cc1)Nc1ccc2c(c1)OCCO2	-144.2*
COc1ccc2oc(-c3ccc(C)c(NC(=O)CSc4ccc(Cl)cc4)c3)nc2c1	-133.3*
CCOC(=O)c1cc(-c2ccccc2)nn1Cc1cc(C)no1	-81.0*
Cc1cccc(N=CC=C2OC(C)(C)C(C)(C)O2)c1	-81.3*
COC(=O)c1ccc(COC(=O)c2ccc(SC)cc2OC)cc1	-115.0*
COc1ccc(NC(=O)Nc2cccc(OC)c2)cc1	-134.0*
COc1ccccc1NS(=O)(=O)c1cccc(-n2c(O)c(C=Nc3ccccc3C(=O)O)c3ccccc3c2=O)c1	-66.4*
COc1ccc(NC(=O)CN2CCCCC2)c([N+](=O)[O-])c1	-98.0*
CCc1nnc(NC(=O)c2ccc3ncsc3c2)s1	-102.0*
Cc1ccc(Nc2c(-c3ccco3)nc3ccccn23)cc1	-83.0*
COc1ccc(-c2cc(C(F)F)n3ncc(C(=O)N4CCc5ccccc54)c3n2)cc1	60.0
SMILES	aSyn UTR act
O=C(Nc1nc2c(s1)CCCC2=O)c1cnccn1	-88.2*
CCCOc1cccc(-c2cc(-c3n[nH]c(=S)n3CC)c3ccccc3n2)c1	-71.6*
CCOc1ccc(Nc2nc3ccccc3n3nnnc23)cc1	-81.8*
Cc1sc2c(c1C)CN(Cc1ccncc1)CN2C(=O)c1ccco1	-92.8*
COc1ncccc1-c1nnn(-c2ccc(Cl)c(Cl)c2)n1	-169.0*
O=C(Nc1ccccc1)NN(C(=O)CCl)c1ccccc1	-125.3*
COC(=O)c1cc(-c2ccc(OC)cc2)n[nH]1	-103.2*
c1ccc2[nH]c(-c3ccc4c(c3)OCO4)nc2c1	78.5
COc1ccc(C(=O)NCCC2=CCCCC2)cc1OC	-81.0*
CN1/C(=C/C=C(/C#N)C(N)=O)C(C)(C)c2ccccc21	-146.0*
Cc1ccc(NC(=O)C(=O)NC2CCCCC2)cc1	-149.3*
N#Cc1c(N2CCCC2)nsc1-c1ccccc1	-180.1*
Cn1c(O)c(N=NC(=O)c2ccccc2O)c2ccccc21	-103.5*
O=C(Nc1ccc([N+](=O)[O-])cc1)c1ccccc1	-121.6*
CC(=O)Nc1ccc2nc(NC(=O)COc3ccccc3)sc2c1	-64.4*
Cc1ccc2cc(NC(=O)c3ccccc3C)ccc2n1	-195.4*
CCOc1ccc2nc(SCc3cccc(C)c3)nc(C)c2c1	-128.8*
O=C1N=C(N2CCOCC2)S/C1=C1\C(=O)N(Cc2ccccc2)c2ccccc21	-193.0*
Cc1nc2sc(C(=O)Nc3ccccc3)c(N)c2c(C)c1[N+](=O)[O-]	-78.5*
O=C(c1ccc(S(=O)(=O)c2cccc(Cl)c2)c([N+](=O)[O-])c1)N1CCN(c2ccccn2)CC1	-61.8*
O=C(Nc1nccs1)c1ccc(-c2ccccc2[N+](=O)[O-])o1	-134.6*
COc1ccc(NC(=O)Nc2ccc(OC)cc2)cc1	-99.4*
COc1ccccc1C(=O)Nc1cc(C)on1	-113.5*
CCN(CC)c1ccc2cc(NC(=O)CCC(=O)O)c(=O)oc2c1	120.2
COc1ccc(NC(=O)Nc2nnc(-c3ccccc3F)s2)cc1	-134.3*
SMILES	aSyn UTR act
COc1ccc(CCN2CCCC(CN(C)C(=O)c3ccoc3)C2)cc1 (centres undefined)	-108.6*
COc1c2c(cc3oc(=O)c4c5ccc(O)cc5oc4c13)OC(C)(C)CC2	-198.8*
Nc1nc(N2CCN(c3ccccn3)CC2)nc2ccccc12	-118.1*
COc1ccc(N(Cc2cc3ccccc3[nH]c2=O)S(=O)(=O)c2ccc(OC)cc2)cc1	-64.1*
O=C(Nc1ccnc(=O)[nH]1)c1sc2ccccc2c1Cl	-111.1*
Cc1c(C(=O)NCc2ccoc2)oc2ccc3c(c12)C(=O)CC(C)(C)O3	-464.0*
Cc1ccc(C(=O)Nc2nc3ccccc3c(=O)s2)cc1	-189.9*
Cc1cc(C)c(C#N)c(SCC(=O)Nc2nonc2N)n1	-87.0*
O=[N+]([O-])c1ccccc1N/N=C/c1ccc2c(c1)OCO2	-95.4*
CC(=O)Nc1ccc(S(=O)(=O)NC(CC(=O)NCCc2ccccc2)C(C)C)cc1 (centres undefined)	-109.4*
Cc1cccc(Nc2n[nH]c(C)c2[N+](=O)[O-])c1	-140.4*
COc1ccc(NC(=O)N2CCCCCC2)cc1	-76.9*
CSc1ccc(COC(=O)c2cc([N+](=O)[O-])ccc2N2CCOCC2)cc1	66.9
COc1ccc2c(=O)c(C(=O)NCCc3ccccc3)c[nH]c2c1	-169.2*
O=C(O)COc1cccc2ccccc12	-65.3*
CCC(=O)Nc1ccc2oc(-c3ccccc3Br)nc2c1	-185.8*
c1cncc(C2Nc3ccccc3-c3nc4ccccc4n32)c1 (centres undefined)	-92.4*
COC(=O)CCc1sc(Nc2ccccc2)nc1-c1ccc(OC)cc1	-62.0*
Cc1cc(C(=O)CSc2cccc[n+]2[O-])c(C)n1-c1ccccc1	56.7
Cc1ccc(NC(=O)Nc2cnccn2)cc1C	-68.1*
COc1cc(OC)cc(-c2nc(-c3cccs3)no2)c1	-139.3*
O=C(c1ccco1)N1CCN(C(=O)N2c3ccccc3Sc3ccccc32)CC1	80.9
CCN1CCN(c2cc(C)c3cc(NC(=O)c4ccc(OC)c(OC)c4)ccc3n2)CC1	-72.2*
CC(=O)CSc1ncnc2c1oc1ccccc12	-64.6*
COc1ccc(-c2cc(C(=O)N3CCCCCC3)no2)cc1	-85.5*
SMILES	aSyn UTR act
N#Cc1c(NC(=O)CSc2ncn[nH]2)sc2c1CCCCC2	82.5
Cc1ccc(NC(=O)Nc2cccs2)cc1	-130.1*
CCc1cccc(NC(=O)Nc2ccc3c(c2)OCO3)c1	-65.5*
CN(C)c1ccc(-c2nn3c(-c4ccccc4Cl)nnc3s2)cc1	82.3
COc1ccc(-c2noc(Cc3ccccc3OC)n2)cc1	-64.3*
Fc1cccc2sc(N3CCOCC3)nc12	-79.7*
CC(C)COc1ccc(-c2cc(C(=O)NN)[nH]n2)cc1	-83.0*
Cc1cc(C(=O)COc2cccnc2[N+](=O)[O-])c(C)n1-c1ccccc1	99.8
Cc1nc2ccccn2c1C(=O)Nc1ccc(Cl)cc1	-159.6*
O=c1c2cnn(-c3ccccc3)c2nc(-c2cccs2)n1-c1cccc(Cl)c1	-63.1*

Screens (PubChem BioAssay)
